Compound activity as filed in PubChem.
HIF act: HIF pathway transcriptional activation. U2OS HRE-luciferase reporter, luminescence; normalized: DMSO 0%, desferrioxamine 100%. actives 0.32% (n = 300,000). activation, % at 7.5 µM (by protocol);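 active means mean activation of at least 10% of the iron chelator positive control signal, with at least half of replicates also reaching 10%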
Jurkat NFkB inh: inhibitors of the PMA/ionomycin-induced NF-kB reporter in Jurkat cells; PMA/ionomycin-induced NF-kB luciferase reporter, luminescence; inhibition, % at 4 µM; actives 0.53% (n = 330,000); AID 435003; in the data active means inhibition above about 50%
CFTR F508del cor: correctors of CFTR F508del function in bronchial epithelial cells; CFBE cells, YFP halide quenching; stimulated with forskolin plus potentiator P3; % fluorescence drop versus neutral controls; activity (quench increase), % at 7.58 µM; actives 0.36% (n = 350,000);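 active means mean added fluorescence quench of at least 8% versus neutral control, with both replicates also reaching 8%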;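 further: cells transiently co-express mutant CFTR-F508del with the halide-sensitive YFP; corrector assay measuring rescue of mutant channel to the surface after 24 h compound exposure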
697 NFkB inh: inhibitors of the PMA/ionomycin-induced NF-kB reporter in 697 B cells; 697 B-cell NF-kB luciferase reporter, 16 h; inhibition, % at 4 µM; actives 0.33% (n = 330,000); AID 435022; in the data active means inhibition above about 35%
697 NFkB conf: inhibitors of the PMA/ionomycin-induced NF-kB reporter in 697 B cells, retest; shares compounds with 697 NFkB inh; 697 B-cell NF-kB luciferase, 16 h; inhibition, % at 4 µM; actives 35% (n = 2,000); in the data active means inhibition mostly above about 28%, no sharp cut-off; inactive means mostly below about 22%
* marks the source's active call; other numbers are inactive results. Rows were chosen to be rich in hits. Some 0.93% of all compounds tested hit in one or more screens of this group.

Results for Cn1cnc([N+](=O)[O-])c1Sc1ccc([N+](=O)[O-])cc1 ?
HIF act: 0.5; Jurkat NFkB inh: 20.3; CFTR F508del cor: 0.5; 697 NFkB inh: 36.2*; 697 NFkB conf: 42.8*

What do the screens show for `Cn1c(=O)cc(OCC(=O)N2CCC3(CC2)OCCO3)c2ccccc21`?
HIF act: -0.1; Jurkat NFkB inh: 14.8; 697 NFkB inh: 42.4*; 697 NFkB conf: 39.6*

Results for O=C(Cc1cccnc1)N1CCCCN2[C@H](C1)[C@H](c1ccc(/C=C/c3ccccc3)cc1)[C@@H]2CO ?
CFTR F508del cor: 3.1

What do the screens show for `COc1ccccc1C1=NCc2nnc(C)n2-c2ccc(Cl)cc21`?
HIF act: 1.0; Jurkat NFkB inh: -4.1; 697 NFkB inh: -2.9

What do the screens show for `COc1ccc(C2=NCc3nnc(C)n3-c3ccc(Cl)cc32)cc1Cl`?
HIF act: 0.5; Jurkat NFkB inh: -31.2; 697 NFkB inh: 44.9*; 697 NFkB conf: 35.4*

Results for N#Cc1cccc(-c2ccc([C@H]3[C@@H](CO)N4CCCCN(C(=O)Cc5ccccc5)C[C@H]34)cc2)c1 ?
CFTR F508del cor: 4.3

What do the screens show for `CCCNC(=O)[C@@H]1[C@@H](CO)[C@@H]2Cn3c(cccc3=O)[C@H]1N2CCC`?
CFTR F508del cor: -0.3

What do the screens show for `CCCCOC(=O)COc1cc(C)cc2oc(=O)c3c(c12)CCC3`?
HIF act: 0.9; Jurkat NFkB inh: -1.6; 697 NFkB inh: -7.9

What do the screens show for `COC(=O)[C@@H]1[C@@H](CO)[C@@H]2Cn3c(ccc(-c4cccc(F)c4)c3=O)[C@H]1N2Cc1ccccc1`?
CFTR F508del cor: 2.2

Results for CNC(=O)c1cccn(Cc2ccc(C(F)(F)F)cc2)c1=O ?
HIF act: -0.1; Jurkat NFkB inh: 5.7; CFTR F508del cor: -0.5; 697 NFkB inh: 49.9*; 697 NFkB conf: 61.2*
